Assay outcomes from PubChem BioAssay.
Most compounds without a hit are left out; they make up all but 4.8% or so of the library.
hcDAF12 agonist – H. contortus DAF-12 nuclear receptor activators, primary screen, cell-based, luminescence, HEK293, lit1-tk-luc reporter | activation, % at 6.8 µM | hit rate 1.4% among 370,000 | HEK293 hcDAF-12 lit1-tk-luc reporter; 0% DMSO, 100% Δ7-dafachronic acid;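 active means activation above the mean of all tested compounds plus 3 SD, cut at about 5.5% in these data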;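 further: 100% = response to 3 µM Δ7-dafachronic acid high control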
SMARCA2 act – SMARCA2 (BRM) function activators, primary screen, cell-based, luminescence, high throughput; hit rate 1% among 370,000; activation, % at 9.1 µM; MG213 cells, MMTV-luciferase reporter, dexamethasone, overnight; in the data active means activation above about 7.8%;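 further: 0% = vehicle wells and 100% = reference activator wells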
ssDAF12 agonist – S. stercoralis DAF-12 nuclear receptor activators, primary screen, cell-based, luminescence, HEK293, GRIP1 co-expression, lit1-tk-luc; Nuclear hormone receptor DAF-12 (Strongyloides stercoralis); HEK293 ssDAF-12/GRIP1 lit1-tk-luc reporter; % of 3 µM dafachronic acid response; activation, % at 6.8 µM; hit rate 1% among 370,000; AID 652126, 2013;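 active means activation above the mean over all tested compounds plus 3 SD, cut at about 0.9% in these data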;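 further: 0% = DMSO-only wells and 100% = 3 µM delta7-dafachronic acid wells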
DAX1 inh-1 – DAX1 (NR0B1) inhibitors on StAR promoter, primary screen, cell-based, luminescence, SF-1 (NR5A1), full-length DAX-1; HEK293T StAR-luciferase reporter, SF-1/DAX-1 repression relief; inhibition, % at 6.8 µM; hit rate 1.1% among 370,000;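 active means inhibition above the mean over all tested compounds plus 3 SD, cut at about 3.6% in these data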;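 further: 0% = DAX-1 cells with DMSO and 100% = cells lacking DAX-1 with DMSO; higher inhibition means more luminescence from relief of DAX-1 repression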
DAX1 inh-2 – DAX1 (NR0B1) inhibitors, primary screen, cell-based, HEK293, Gal4-DAX1, luciferase luminescence; HEK293 Gal4-DAX1 luciferase reporter; hit rate 0.99% among 340,000; inhibition, % at 6.75 µM;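 active means inhibition above the mean over all tested compounds plus 3 SD, cut at about 4.2% in these data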;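 further: 0% = DAX1-transfected cells with DMSO and 100% = empty-vector control cells with DMSO; inhibition shows as a rise in luminescence from relieved DAX1 repression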
Target sequence (P51843 207-470 limits assumed): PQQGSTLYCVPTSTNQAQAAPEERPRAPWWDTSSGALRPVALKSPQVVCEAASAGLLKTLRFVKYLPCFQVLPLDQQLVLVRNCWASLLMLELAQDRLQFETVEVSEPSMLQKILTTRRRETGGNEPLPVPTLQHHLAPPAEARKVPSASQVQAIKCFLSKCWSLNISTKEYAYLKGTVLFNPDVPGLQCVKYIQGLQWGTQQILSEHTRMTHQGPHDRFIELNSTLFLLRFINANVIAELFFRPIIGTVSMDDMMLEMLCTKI
hgDAF-12 ag – H. glycines DAF-12 receptor agonists, primary screen, cell-based, luminescence, HEK293, GAL4 fusion, UAS-luciferase; Nuclear hormone receptor DAF-12 (Heterodera glycines), GAL4 fusion; HEK293 GAL4-hgDAF12 UAS-luciferase reporter, agonist luminescence; normalized to butyrate control; activation, % at 6.8 µM; hit rate 1.8% among 370,000; AID 687014, 2013;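 active means activation above a cutoff set at the mean of all screened compounds plus 3 SD, cut at about 10% in these data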;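 further: 0% = DMSO wells and 100% = sodium butyrate wells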
Starred values were filed as active, the others as inactive; . = no result given.

SMILES	hcDAF12 agonist	SMARCA2 act	ssDAF12 agonist	DAX1 inh-1	DAX1 inh-2	hgDAF-12 ag
Cc1[nH]n(-c2ccccc2)c(=O)c1/C=N/N(C)c1ccccc1	3	4	1.8*	0	0	0
Cc1ccc(-c2nc3ccc(Br)cn3c2Cc2cccc(Cl)c2)cc1	0	3	0	3	.	6
O=C(CSc1nnc(-c2ccc(Cl)cc2)n1-c1ccccc1)Nc1ccc2c(c1)OCCO2	-3	0	-1	0	.	0
COc1ccc(-c2cc(-c3nnc(SCC(=O)NC4CCCCC4)n3N)[nH]n2)cc1	2	1	0	-2	.	3
C(#CC1=CCCCC1)CNCc1ccccc1	0	-2	-1	0	.	-1
CN(C(=O)[C@@H](Cc1ccccc1)NC(=O)[C@H]1O[C@@H](n2cnc3c(=O)[nH]c(N)nc32)[C@H](O)[C@@H]1O)C1CCCCC1	-1	-1	-1	0	.	-1
O=C(NNC1=C(C(=O)C(F)(F)F)CCC1)c1ccccc1O	5.6*	-1	1.0*	1	4	6
COCCSc1nnc(-c2cccnc2)n1Cc1ccccc1	0	-3	-1	0	.	2
CCOc1ccc(N(CC(=O)Nc2ccc(F)c(F)c2)S(=O)(=O)c2c(C)noc2C)cc1	-1	-1	-1	1	4.4*	-1
c1ccc(CSCc2nc3ccccc3[nH]2)cc1	6.4*	3	-1	1	2	7
Cn1c(-c2ccccc2)cnc1SCC(=O)N1CCCc2ccccc21	-2	-2	-2	-1	0	-2
c1ccc(Nc2ccnc(Nc3ccccc3)n2)cc1	2	1	0	1	2	11*
NC(=O)C1CCN(c2nc(-c3ccc(OCc4ccccc4)cc3)cs2)CC1	-3	.	-2	.	.	4
Cc1ccc(CSc2nnc(-c3ccccc3)n2Cc2ccco2)cc1	-2	-4	-2	-2	.	-3
O=C(CSCc1nc2ccccc2[nH]1)Nc1ccccc1	0	-4	-1	0	1	0
CC(=O)Nc1ccc(-c2cc3ccccc3o2)cc1	5	6	0.9*	3	4.5*	10
CC(C)CCNC(=O)C1CCCN(C(=O)c2ccc3c(c2)NC(=O)CS3)C1 (stereo unspecified)	-1	2	-1	-1	.	-5
Cc1cc(N/C=C(\C#N)S(=O)(=O)c2ccc(Cl)cc2)nc(C)n1	0	1	-1	0	4.2*	2
Cc1nnc(NC(=O)CSc2ccc(-c3ccc(Cl)cc3)nn2)s1	1	2	-2	0	0	3
O=C(CSc1nnc(-c2cccnc2)o1)c1cc2ccccc2oc1=O	3	0	-1	1	1	12*
Cc1cc(C)nc(NC(=O)/C=C/c2ccccc2Cl)c1	4	7	0	3	2	12*
CCOC(=O)Cn1nc(NC(=O)c2cc(OC)cc(OC)c2)cc1C	-3	2	-2	0	1	-4
COC1OC(CO)C(N(C)C(C)=O)C1O (stereo unspecified)	-3	3	-1	0	4.8*	0
Cc1ccc(Cn2cc(CN3CC(N4CCN(CCO)CC4)CS3(=O)=O)nn2)cc1 (stereo unspecified)	1	-1	-2	4.2*	.	-2
Cc1cc(N2CCN(C(=O)OC(C)(C)C)C[C@@H]2C)ccc1Br	-1	-1	-1	-2	.	3
SMILES	hcDAF12 agonist	SMARCA2 act	ssDAF12 agonist	DAX1 inh-1	DAX1 inh-2	hgDAF-12 ag
Cc1cc(C(=O)CN2C(=O)NC(C)(CC(C)C)C2=O)c(C)n1-c1ccc2c(c1)OCO2 (stereo unspecified)	-1	-5	-2	0	0	-1
C#CCNC(=O)C[C@@H]1C(=O)N2CCCC3=C2[C@@]1(C(=O)OC)CCCC3	-2	-2	-1	0	.	1
O=C(O)c1cccc2c(-c3ccccc3)c(-c3ccccc3)[nH]c12	0	-1	-1	0	-1	-3
COc1cc(OC)cc(C(=O)NNC(=S)Nc2ccccc2OC)c1	2	-3	-2	0	2	2
COc1ccc(NC(=O)c2ccc3ccccc3c2OC)cc1	0	6	-1	0	4.4*	4
O=c1cc(-c2ccc3c(c2)OCCO3)oc2ccc(Cl)cc12	1	3	1	2	2	12*
COC(=O)[C@]12C[C@H](CC(=O)NCc3cccs3)C(=O)N(CCC3=CCCCC3)C1=C[C@H](COCc1ccccc1)O[C@@H]2C	0	-5	-1	0	.	2
Cc1ccc(C)c(NC(=O)CSc2nnc(-c3ccccc3)o2)c1	-1	0	-2	0	0	0
O=C(CCNC(=O)N1CC(=O)Nc2ccccc21)NCc1cccc(Cl)c1	0	-1	-1	4.4*	3	4
Cc1cc(Br)c2nc(-c3ccc(F)cc3)c(Cc3cccc(Cl)c3)n2c1	3	-4	1.3*	0	.	2
COc1ccc(-c2cc(C(=O)N3CCN(C(c4ccccc4)c4ccccc4)CC3)no2)cc1OC	-1	-5	0	0	2	4
CC(=O)Cn1nnc2sc(-c3ccccc3)cc2c1=O	5	5	0	3	4	13*
O=P(c1ccccc1)(c1ccccc1)C1CCCO1 (stereo unspecified)	0	-2	-1	1	4.3*	-2
S=C(NCCCN1CCOCC1)Nc1ccc(Cl)cc1Cl	-1	-3	-1	0	0	3
CN1C2=N[C@@H](c3ccc4c(c3)OCO4)CC(=O)N2/C(=C\c2ccccc2)[C@@H]1c1ccccc1	-2	.	-2	.	.	-6
Cn1c(=NC(=O)C(C)(C)C)sc2cccc(F)c21	-1	-3	-2	1	4.3*	1
Cn1cnc(S(=O)(=O)Nc2ccc(C(F)(F)F)cc2)c1	-1	1	-1	0	0	-4
Cc1cc(N2CCOCC2)n2ncc(-c3ccc(Cl)cc3)c2n1	-1	-3	-2	-1	6.7*	-3
COC(=O)[C@]12C[C@H](CC(=O)NCc3ccc(OC)c(OC)c3)C(=O)N(Cc3ccco3)C1=C[C@H](C(C)C)O[C@@H]2C1CC1	-2	-1	-1	1	.	3
